Inhibition data for 40 compounds are collected here from PubChem BioAssay.

Molecules are shown by their SMILES. A number with no mark means an inactive call. No rule for the calls is given here.

The target in this experiment is Pantothenate synthetase (Mycobacterium tuberculosis (strain ATCC 25618 / H37Rv)) (UniProt P9WIL5). In words: Coupled enzyme confirmation of inhibitors against recombinant Mtb PanC (AID 375).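 Also: 0% = full reaction with vehicle and 100% = no enzyme background.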 The following applies: coupled enzyme assay; at 10 µM, stronger effect = higher value.
Pantothenate synthetase (Mycobacterium tuberculosis (strain ATCC 25618 / H37Rv)), sequence (P9WIL5 whole entry, looked up): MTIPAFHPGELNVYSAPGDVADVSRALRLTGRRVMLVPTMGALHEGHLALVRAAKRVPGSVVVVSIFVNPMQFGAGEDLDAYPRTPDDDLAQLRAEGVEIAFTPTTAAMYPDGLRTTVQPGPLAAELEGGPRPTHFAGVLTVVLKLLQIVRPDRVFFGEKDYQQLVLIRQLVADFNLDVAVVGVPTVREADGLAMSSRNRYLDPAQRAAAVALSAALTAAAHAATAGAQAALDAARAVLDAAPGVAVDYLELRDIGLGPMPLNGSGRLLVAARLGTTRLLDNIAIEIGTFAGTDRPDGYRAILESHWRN
As for `CCCC(=O)Nc1nnc(CC(=O)OCC)s1`, the inhibition (in general, the percentage by which the read-out fell short of the control) is 3%.

Take `C=C(C)Cn1c(N2CCN(CC)CC2)nc2c1c(=O)[nH]c(=O)n2C`: the inhibition is 0%.

Turning to `Cc1cccc(NC(=O)c2cnc3sccn3c2=O)n1`, the inhibition was 4%.

Take `CCOc1ccc(CN2CCN(c3cc(C)nc4c5c(C)cc(C)nc5nn34)CC2)cc1`: the inhibition was 0%.

`CCCc1cc(C(N)=O)c(NC(=O)c2ccco2)s1`: the inhibition is 0%.

Regarding `Cc1ccc2cc(CCNC(=O)C(C)C)c(=O)[nH]c2c1C`, the inhibition was 3%.

Turning to `COc1ccccc1N(CC(=O)Nc1cccnc1)S(C)(=O)=O`, the inhibition was 5%.

Take `O=c1c2ccccc2sn1-c1ccc(S(=O)(=O)N2CCCCC2)cc1`: the inhibition was 0%.

As to `O=C(CSc1nnnn1C1CCCC1)N1CCN(C(=O)c2ccco2)CC1`, the inhibition is 0%.

`CCCCc1nc(NCCNC(=O)c2ccco2)c(C#N)c2c1CSC(C)(C)C2`: the inhibition was 3%.

Turning to `Cc1nnc(NC(=O)CSc2nnc(-c3ccc(S(=O)(=O)N4CCCC4)cc3)n2C)s1`, the inhibition is 8%.

For the compound `CC(C)COC(=O)C(C#N)c1nc2ccccc2nc1N1CCN(Cc2ccccc2)CC1` (stereo not given), the inhibition is 0%.

Regarding `COc1ccc(C2C(=O)N(C3CCCCC3)CC(=O)N2Cc2ccco2)cc1` (stereo not given), the inhibition was 6%.

Consider `CCOC(=O)Cc1nnc2c(Nc3ccc(C)cc3)nc3nonc3n12`, for which the inhibition is 1%.

For the compound `Cc1ccc(-n2c(C)cc3c2CCCC3=O)cc1`, the inhibition is 0%.

As to `CCCN1C2CCCC1CC(NC(=O)c1ccccc1F)C2` (stereo not given), the inhibition was 2%.

For `Cc1noc(C)c1S(=O)(=O)Nc1c(C)n(C)n(-c2ccccc2)c1=O`, the inhibition is 5%.

Consider `Cn1c(-c2ccc(F)cc2)cnc1SCC(=O)Nc1ccccc1N1CCOCC1`, for which the inhibition was 0%.

For the compound `CCCCCC#CCC#CCC#CCC#CCCCC(=O)O`, the inhibition was 0%.

As for `Cc1cc2c(=O)n(Cc3ccco3)c(SCC(=O)NCc3ccco3)nc2s1`, the inhibition was 3%.

Take `CN(C)C(=O)COc1ccc2cc(-c3ccccc3)c(=O)oc2c1`: the inhibition was 1%.

Consider `COc1ccc(/C(O)=C2/C(=O)C(=O)N(CCN(C)C)C2c2ccccn2)cc1OC` (stereo not given), for which the inhibition was 0%.

Take `CN(C)CCN(Cc1ccccc1)c1ccccn1`: the inhibition is 5%.

In the case of `CCSc1nnc(NC(=O)C2CCCN(S(=O)(=O)c3cnc[nH]3)C2)s1` (stereo not given), the inhibition was 7%.

With `CCN(CC)CCNC(=O)c1ccc(N)cc1`, the inhibition was 0%.

As for `CCOc1cc(S(=O)(=O)NCc2ccccn2)c(C)cc1C`, the inhibition is 0%.

Turning to `COc1ccc(Cl)cc1N1CCN(CCNC(=O)Nc2ccccc2C)CC1`, the inhibition is 0%.

Take `CC(CCc1ccccc1)NCC(O)c1ccc(O)c(C(N)=O)c1` (stereo not given): the inhibition is 2%.

In the case of `COc1ccccc1CNC(=O)Nc1cccs1`, the inhibition is 0%.

As to `CC1Cc2ccccc2N1C(=O)Cc1cccs1` (stereo not given), the inhibition is 3%.

Take `CCc1c(C)nc2ncnn2c1N1CCC(C(=O)NCc2cccc(OC)c2)CC1`: the inhibition is 0%.

For `O=C(Cc1c(O)c2ccccc2[nH]c1=O)NCc1ccc(F)cc1`, the inhibition was 0%.

`COc1ccc(-c2[nH]nc3c2C(c2ccccc2OC(=O)N2CCOCC2)C(C#N)=C(N)O3)cc1` (stereo not given): the inhibition was 5%.

Take `COc1ccccc1N1CCN(C(=O)C2CCN(S(=O)(=O)c3ccc(F)cc3)CC2)CC1`: the inhibition was 0%.

For `O=C(Cn1ccc2ccccc2c1=O)NCCC(=O)NC1CCN(Cc2ccccc2)CC1`, the inhibition was 0%.

In the case of `Cc1noc(C)c1C(=O)OCC(=O)Nc1ccccc1C(=O)NC(C)c1ccccc1` (stereo not given), the inhibition was 14%.

As for `Cn1c(=O)c2c(nc(CN3CCN(Cc4ccccc4)CC3)n2Cc2cccc(Cl)c2)n(C)c1=O`, the inhibition was 0%.

With `CCOC(=O)c1oc2c(CN3CCN(C)CC3)c(O)ccc2c(=O)c1-c1ccccc1OC`, the inhibition was 0%.

As for `Cc1csc(NC(=O)CCCSc2nc3ccccc3s2)n1`, the inhibition was 0%.

As to `Cc1nc(C)c(C(=O)Nc2ccc(C)c(F)c2)o1`, the inhibition was 5%.
